L3MBTL1 inh: inhibitors of human L3MBTL1. Potency, µM (top dose mostly 57.1 µM), for the others: top-dose activity, negative = inhibition, actives largely listed as inhibitors. AlphaScreen L3MBTL1–H3K9me1 peptide binding. 230,000 compounds, 0.66% hits. Q9Y468; further: on the % scale 0 is the no-effect control and ±100 the full control effect; nearly all actives have a fitted effect of over 60% in size
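First, the protein-peptide complex forms for 30 min at room temperature (L3MBTL1 50 nM, biotinylated H3K9me1 peptide 75 nM). Next, compounds are pin-transferred and incubated 30 min. Finally, AlphaScreen beads are added and read after 30 min.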
Pol kappa inh-1: inhibitors of human DNA polymerase kappa; 400,000 compounds, 0.53% hits; purified Pol kappa, fluorescent DNA synthesis assay, 10 min; Q9UBT6; Potency, µM (series often up to 107 µM), for the others: at the top dose activity, negative = inhibition, most hits filed as inhibitors; further: on the % scale 0 is the no-effect control and ±100 the full control effect
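Pol kappa 10 nM + cpd, 15 min RT; start w/ substrate 50 nM final; fluorescence kinetic read, 0 and 10 min. Neg ctrl: buffer, no enzyme.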
Pol eta inh-1: DNA polymerase eta (human) inhibition. Q9Y253. 390,000 compounds, 1.2% hits. recombinant Pol eta, fluorescent DNA replication assay. Potency, µM (top dose mostly 114 µM), without a hit: at the top dose activity change, negative = inhibition, usual class: inhibitors. AID 588591; further: on the % scale 0 is the no-effect control and ±100 the full control effect
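Fluorescent replication assay: 50 nM final substrate added after a 15 min room-temperature compound preincubation with 10 nM enzyme. Signal taken at 0 min and again at 10 min.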
Pol beta inh: inhibitors of human DNA polymerase beta; Pol beta primer extension/strand displacement, fluorescence kinetic; Potency, µM (titrated, usually from 114 µM), inactives show at the highest dose activity change, negative = inhibition, most hits filed as inhibitors; 340,000 compounds, 1.3% hits; AID 485314; further: on the % scale 0 is the no-effect control and ±100 the full control effect
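10 nM enzyme + cpd, 15 min RT; start with substrate 50 nM final; read 0 min and after 10 min RT. Corrected, normalized data; 4-parameter Hill curve fit.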
Pol iota inh: inhibitors of human DNA polymerase iota. Q9UNA4. Pol iota fluorescent replication assay, 10 min. Potency, µM (doses to about 115 µM), inactives show at the top dose activity, negative = inhibition, actives largely listed as inhibitors. 390,000 compounds, 1% hits. AID 588590
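Fluorescent replication assay read twice, at 0 min and 10 min after adding 50 nM (final) substrate. Enzyme (10 nM) and compounds were first incubated 15 min at room temperature; enzyme-free buffer wells were negative controls.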
WRN helicase inh: WRN helicase (human) inhibition. 360,000 compounds, 0.46% hits. Potency, µM (doses to about 114 µM), inactives show top-dose activity change, negative = inhibition, hits mostly inhibitors. WRN helicase unwinding, fluorescent forked duplex, kinetic; further: on the % scale 0 is the no-effect control and ±100 the full control effect; nearly all actives have a fitted effect of over 55% in size
Target sequence (Q14191 whole entry, looked up): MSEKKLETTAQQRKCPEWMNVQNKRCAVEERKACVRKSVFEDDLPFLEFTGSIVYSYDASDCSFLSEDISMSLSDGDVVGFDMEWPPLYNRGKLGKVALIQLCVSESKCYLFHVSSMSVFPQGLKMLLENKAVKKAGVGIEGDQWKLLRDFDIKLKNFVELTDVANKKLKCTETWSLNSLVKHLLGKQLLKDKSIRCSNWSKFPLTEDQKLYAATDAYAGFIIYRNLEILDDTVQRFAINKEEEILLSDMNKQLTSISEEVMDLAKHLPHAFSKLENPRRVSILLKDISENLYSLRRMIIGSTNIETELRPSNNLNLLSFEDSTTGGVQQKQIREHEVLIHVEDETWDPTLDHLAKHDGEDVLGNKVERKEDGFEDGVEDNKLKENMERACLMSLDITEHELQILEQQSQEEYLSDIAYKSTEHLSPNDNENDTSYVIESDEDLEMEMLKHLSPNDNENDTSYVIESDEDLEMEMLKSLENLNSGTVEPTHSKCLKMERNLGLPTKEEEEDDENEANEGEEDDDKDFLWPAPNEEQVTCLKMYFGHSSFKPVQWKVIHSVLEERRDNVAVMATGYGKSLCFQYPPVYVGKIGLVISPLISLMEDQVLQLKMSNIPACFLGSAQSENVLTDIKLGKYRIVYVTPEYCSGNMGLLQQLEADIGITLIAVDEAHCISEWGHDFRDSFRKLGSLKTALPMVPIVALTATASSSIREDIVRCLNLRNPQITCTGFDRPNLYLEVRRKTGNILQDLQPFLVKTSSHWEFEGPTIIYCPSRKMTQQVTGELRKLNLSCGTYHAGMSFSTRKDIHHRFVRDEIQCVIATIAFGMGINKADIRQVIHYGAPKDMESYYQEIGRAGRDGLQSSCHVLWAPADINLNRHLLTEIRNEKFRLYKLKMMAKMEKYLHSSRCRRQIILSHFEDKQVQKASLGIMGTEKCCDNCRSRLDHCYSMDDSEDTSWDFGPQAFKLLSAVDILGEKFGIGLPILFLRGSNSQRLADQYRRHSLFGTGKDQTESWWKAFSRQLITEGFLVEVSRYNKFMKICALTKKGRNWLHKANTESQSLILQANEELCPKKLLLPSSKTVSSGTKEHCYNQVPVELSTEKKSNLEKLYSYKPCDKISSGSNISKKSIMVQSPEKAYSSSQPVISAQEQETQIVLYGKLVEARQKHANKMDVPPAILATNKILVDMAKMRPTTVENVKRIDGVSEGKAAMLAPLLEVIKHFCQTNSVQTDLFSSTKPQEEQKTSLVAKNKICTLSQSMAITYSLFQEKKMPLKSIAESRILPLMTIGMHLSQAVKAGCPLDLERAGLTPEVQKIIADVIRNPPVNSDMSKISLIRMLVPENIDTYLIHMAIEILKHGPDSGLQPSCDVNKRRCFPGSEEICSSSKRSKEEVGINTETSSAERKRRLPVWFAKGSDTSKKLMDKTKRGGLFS
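Enzyme (20 nM final) and test compound sit together 15 min at room temperature before substrate addition. Substrate is a single-forked duplex oligonucleotide (100 nM) labelled with fluorophore and quencher, with 2 mM ATP; helicase unwinding raises red fluorescence, read kinetically.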
TbPGK inh: validation of Trypanosoma brucei phosphoglycerate kinase inhibitors. shares compounds with Pol kappa inh-1. TbPGK coupled GAPDH assay, Kinase-Glo luminescence. Potency, µM (titrated, usually from 57.5 µM), for the others: at the top dose activity change, negative = inhibition, actives largely listed as inhibitors. 500 compounds, 79% hits. AID 686980; further: on the % scale 0 is the no-effect control and ±100 the full control effect; nearly all actives have a fitted effect of over 65% in size
Pol iota confirm: Inhibitors of human DNA polymerase iota, confirmation; 1,500 compounds, 77% hits; AID 720496; Potency, µM, most hits filed as inhibitors; shares compounds with Pol kappa inh-1; Pol iota primer extension, TAMRA/BHQ fluorescence
Pol kappa inh-2: Pol kappa (human) inhibition, cherry-pick confirmation | shares compounds with Pol eta inh-1 | purified Pol-kappa, fluorescent strand-displacement substrate | Potency, µM, hits mostly inhibitors | 920 compounds, 76% hits | AID 720501
Pol eta inh-2: Pol eta (human) inhibition, cherry-pick confirmation; shares compounds with Pol eta inh-1; Pol eta primer extension, TAMRA/BHQ fluorescence, 10 min; Potency, µM, hits mostly inhibitors; 2,600 compounds, 64% hits; AID 720502
Numbers without * were called inactive; ? = inconclusive; . = no result given; ! = a repeat was not active; [ ] = another dose, or the depositor's remark. Hits are enriched below; roughly 2.5% of the tested compounds scored in any of these assays. The call rests on the fitted dose curve; in most records, active means well fitted curve in the direction sought with a large enough effect; inconclusive means small, poorly fitted or top-dose-only effect, or another doubt; inactive means no such curve, though single readings can be large; an effect the other way counts as inactive or inconclusive. Potency means the concentration at half of the fitted maximal effect.

SMILES	L3MBTL1 inh	Pol kappa inh-1	Pol eta inh-1	Pol beta inh	Pol iota inh	WRN helicase inh	Pol iota confirm	Pol eta inh-2	others
C=CCc1cccc2cc(C(=O)Nc3ccc(S(=O)(=O)Nc4nnc(CC)s4)cc3)c(=O)oc12	5%	-14%	10µM*	-1%	8.9µM*	-32%	?	30*	Pol kappa inh-2=38*
O=C(COc1ccc(/C=N/NC(=O)c2ccccc2Br)cc1)Nc1ccccc1	3%	5%	-12%	?	36%	10%	.	.
Cc1ccc(-c2cc(C(=O)NCc3ccco3)c3ccccc3n2)o1	?	79µM*	7.9µM*	18µM*	?	56µM*	?	?
Cc1ccc(NC(=O)CN2C(=O)S/C(=C/c3ccc(O)c([N+](=O)[O-])c3)C2=O)cc1C	25µM*	50µM*	45µM*	89µM*	20µM*	79µM*	34*	?	Pol kappa inh-2=60*
COc1ccc(C(=O)c2sc(Nc3ccccc3)nc2N)cc1OC	.	-9%	-8%	1%	?	-8%	.	.
Cc1ccc(-n2nc3c(=O)n(C(C)C(=O)NCc4ccccc4C)nc(C)c3c2C)cc1 (stereo not given)	.	-10%	89µM*	45µM*	-25%	.	75*	?	Pol kappa inh-2=67*
CCOc1cc(/C=C2\C(=N)N3N=C(N4CCCCC4)SC3=NC2=O)ccc1OC(=O)c1ccco1	-8%	-28%	?	?	?	-17%	.	.
O=C(CSc1nc2ccccc2n1Cc1ccccc1)N1CCN(c2ccc(F)cc2)CC1	.	2%	-11%	30%	11%	.	.	.
CCOC(=O)c1cc(-c2ccc(OC)cc2)nn1-c1ccccc1C(=O)O	?	-13%	-3%	3.2µM*	-27%	-16%	.	.	TbPGK inh=?
CCOc1ccc(Cl)cc1C1=CC(=O)C[C@H](c2ccc(OC)cc2)C1	-1%	-10%	-7%	.	2%	-5%	.	.
Cc1c(CC(=O)O)c(=O)oc2c(C)c3occ(-c4ccc(Br)cc4)c3cc12	.	-6%	?	22µM*	20%	-16%[11.6 µM]	42*	76*
CC1OC(OCC2OC(Oc3c(-c4ccc(O)cc4)oc4cc(O)cc(O)c4c3=O)C(O)C(O)C2O)C(O)C(O)C1O (stereo not given)	14µM*	28µM*	10µM*	?	?	?	42*	60*	TbPGK inh=5.2µM*
Cc1ccc(C)n1-c1cccc(C(=O)O)c1	1.8µM*	.	.	1µM*	.	.	8.4*	0.17*	Pol kappa inh-2=?
CC(C)Cc1nnc(NC(=O)CN2C(=O)C3CCCCC3C2=O)s1 (stereo not given)	8%	-16%	-10%	.	11%	16%	.	.
Cc1onc(C(=O)N2C(C)CCCC2C)c1[N+](=O)[O-] (stereo not given)	-12%	-5%	-13%	-2%	14%	-5%	.	.
CCOc1ccc(/C=C2/SC(=S)N(C(C(=O)O)c3ccccc3)C2=O)cc1OCC (stereo not given)	.	-2%	?	-15%	?	-16%	.	.
O=C(CCN1C(=O)/C(=C\C=C\c2ccccc2)SC1=S)Nc1cccc(C(=O)O)c1	.	79µM*	22µM*	50µM*	-20%	?	75*	54*
Cc1cc([N+](=O)[O-])cc2c1NC(c1ccccn1)C1CC=CC21 (stereo not given)	-2%	-8%	?	-23%	?	-5%	.	.
CS(=O)(=O)N1CCN(c2ccc([N+](=O)[O-])c(NCc3ccc(Cl)cc3)c2)CC1	7%	?	?	?	8.9µM*	?	38*	85*
CCOc1ccc(C(=O)Nc2cccc3nsnc23)cc1[N+](=O)[O-]	.	-3%	5%	1%	24%	-32%[57.1 µM]	.	.
N[C@@H](CCC(=O)N[C@@H](CSN=O)C(=O)NCC(=O)O)C(=O)O	7%	17%	-16%	.	7%	-7%	.	.
O=c1oc2ccccc2cc1-c1cn2ccccc2n1	1%	0%	-11%	7%	24%	-8%	.	.	TbPGK inh=?
CCc1nc(-c2cc(S(=O)(=O)N3CCN(c4ccccc4F)CC3)ccc2OC)no1	.	-8%	-26%	0%	-1%	.	.	.
Cc1ccc2nc(/C(C#N)=C\c3ccc(N4CCCCC4)c([N+](=O)[O-])c3)[nH]c2c1	.	-11%	-14%	25µM*	?	-13%	38*	60*	Pol kappa inh-2=47*
CCCCC/C=C\C/C=C\C/C=C\CCCCC(=O)O	?	50µM*!	20µM*	.	40µM*	?	67*	30*	Pol kappa inh-2=21*
SMILES	L3MBTL1 inh	Pol kappa inh-1	Pol eta inh-1	Pol beta inh	Pol iota inh	WRN helicase inh	Pol iota confirm	Pol eta inh-2	others
Cn1c2ccccc2c2cc(/C=N/NC(=O)c3cc(O)ccc3O)ccc21	.	50µM*	10µM*	10µM*	10µM*	22µM*	?	54*
O=C(CSc1nnnn1-c1ccccc1F)NNC(=O)c1ccco1	-4%	1%	-3%	8%	-21%	9%	.	.
CCCc1c(C)[nH]c2ccc(C(=O)O)cc2c1=S	.	32µM*	3.2µM*	?	6.3µM*	25µM*	17*	5.4*
O=C(Cc1ccc(Cl)cc1)Nc1ncc([N+](=O)[O-])s1	7%	-14%	0%	-1%	65%	-18%	.	.
C#CCNC(=O)C1=C[C@@H](c2ccccc2)C[C@@H](OCCCCO)O1	.	9%	-3%	.	2%	2%	.	.
COc1cc(Cl)ccc1OCc1cc(C(=O)N2CCN(C)C(=O)[C@@H]2C)no1	.	.	-8%	.	.	5%	.	.
CCc1ccc(/C(C)=N/NC(=O)CNC(=O)/C=C/c2ccco2)cc1	.	32µM*	8.9µM*	.	5µM*	28µM*	15*	21*	TbPGK inh=3.3µM*
COc1ccccc1NC(=O)Cn1c(O)c(N=NC(=O)c2ccccc2O)c2ccccc21	3%	?	50µM*	?	?	-10%[11.6 µM]	?	.	Pol kappa inh-2=?
O=C(O)c1ccc(COc2ccccc2/C=C2/NC(=O)N(c3cccc(Cl)c3)C2=O)cc1	-6%	40µM*	10µM*	25µM*	28µM*	?	34*	34*	Pol kappa inh-2=19*
CCN(CC)c1ccc(/C=N/N2C(=O)c3ccccc3C2=O)c(O)c1	33%	?	-14%	33%	-10%	-13%	.	.

Compound activity as filed in PubChem.
